Among all 340,000 compounds or so, about 1,000 (0.29%) were called active. Cut-off read from the data, not from the text of the source: inconclusive = inhibition above about 27% without an active follow-up result; inactive = below that. Only a sample is shown. Potency and affinity values are given separately.
Experiment: H1N1 influenza NS1A inhibitors, functional cell based assay (AID 504329)
Settings: percent inhibition, at 12.5 µM, active compounds read high

| Structure (SMILES) | inhibition |
| --- | --- |
| CCCCc1nnc(NC(=O)c2ccc(OCc3c(C)noc3C)cc2)s1 | 3.77% (inactive) |
| CCOC(=O)N1CCN(C(=O)c2ccc3c(Cl)c4c(nc3c2)CCCC4)CC1 | -2.68% (inactive) |
| CSCC[C@H](NC(=O)OC(C)(C)C)C(=O)N1CCC(C(=O)N[C@@H](C)C(=O)NC(C)c2ccccc2)CC1 (some centres undefined) | 4.49% (inactive) |
| CCc1ccc(CN(C)C(=O)c2ccc3c(=O)n4c(nc3c2)CCC4)cc1 | -7.99% (inactive) |
| CCCCC(=O)OCC(=O)C1(O)Cc2c(O)c3c(c(O)c2C(OC2CC(NC(=O)C(F)(F)F)C(O)C(C)O2)C1)C(=O)c1c(OC)cccc1C3=O (centres undefined) | 14.4% (inactive) |
| COc1cccc2c1C(=O)c1c(O)c3c(c(O)c1C2=O)C[C@@](O)(C(=O)CO)C[C@@H]3OC1CC(N)C(O)C(C)O1 (some centres undefined) | 15% (inactive) |
| COc1cccc2c1C(=O)c1c(O)c3c(c(O)c1C2=O)C[C@@](O)(C(=O)CO)C[C@@H]3O[C@H]1C[C@H](N)[C@H](O)[C@H](C)O1 | 20.3% (inactive) |
| COc1cccc2c1C(=O)c1c(O)c3c(c(O)c1C2=O)CC(O)(C(=O)CO)CC3OC1CC(N(C)C)C(O)C(C)O1 (centres undefined) | 18.7% (inactive) |
| COc1cccc2c1C(=O)c1c(O)c3c(c(O)c1C2=O)CC(O)(C(C)=O)CC3OC1CC(O)C(O)C(C)O1 (centres undefined) | 20.6% (inactive) |
| COc1cccc2c1C(=O)c1c(O)c3c(c(O)c1C2=O)CC(O)(C(C)=O)CC3OC1CC(N(C)C)C(O)C(C)O1 (centres undefined) | 19.1% (inactive) |
| COc1cccc2c1C(=O)c1c(O)c3c(c(O)c1C2=O)C[C@](O)(C(C)=O)C[C@H]3O[C@@H]1C[C@@H](N)[C@@H](O)[C@@H](C)O1 | 24.5% (inactive) |
| C/C(=N\NC(=O)c1ccc(Cl)c(Cl)c1)c1cccc(NC(=O)C(C)C)c1 | -0.88% (inactive) |
| COC(=O)CC1=C(C(=O)OC)C(c2ccc3c(c2)OCO3)C(C#N)=C(N)O1 (centres undefined) | -5.88% (inactive) |
| Cc1cc(C)c(NC(=O)c2ccc(CN3CCc4ccccc4C3)cc2)c(C)c1 | 12.4% (inactive) |
| COc1ccccc1/C=C/C=C1\Oc2c(ccc(O)c2CN2CCN(CCO)CC2)C1=O | 6.54% (inactive) |
| CC(C)n1cc(C#N)c(N)n1 | -24.1% (inactive) |
| Cc1ccc2c(CN3CCCCC3C)cc(=O)oc2c1C (centres undefined) | -6.02% (inactive) |
| O=C(COC(=O)c1cccc(O)c1)Nc1ccc(Cl)cc1C(=O)c1ccccc1 | -7.75% (inactive) |
| CSC1=NCCN1C(=O)c1c(-c2c(F)cccc2Cl)noc1C | -23.1% (inactive) |
| Cc1ccc(C2C(N)C(=O)N2c2ccc(C)cc2)cc1 (centres undefined) | -20.6% (inactive) |
| Cc1ccc(NC(=O)CN(C)C(=O)Cc2ccc(Cl)c(Cl)c2)cc1 | 9.85% (inactive) |
| Cc1ccc(S(=O)(=O)NNC(=O)c2cnn(-c3ccc(Cl)cc3)c2C(F)(F)F)cc1 | -16.4% (inactive) |
| Cc1cccc(C)c1NC(=O)CN(C)C(=O)c1cccc(S(=O)(=O)N2CCN(c3ccccc3)CC2)c1 | 1.58% (inactive) |
| COc1ccc(/C=C/C=C2\N=C(SC)SC2=O)cc1 | 18% (inactive) |
| NC1=NC(=O)/C(=C/C=C/c2cccs2)S1 | -14.1% (inactive) |
| CC(C)CCNC(=O)CCc1nnc2n(CCCOC(C)C)c(=O)c3ccccc3n12 | -5.28% (inactive) |
| Cc1ccc(SCCN)cc1C | 8.4% (inactive) |

| Structure (SMILES) | inhibition |
| --- | --- |
| O=C1CC(c2ccccc2)CN1 (centres undefined) | -20.7% (inactive) |
| COc1cc(CNC2CCC(C)C2)cc(OC)c1 (centres undefined) | 4.05% (inactive) |
| Cc1ccc(SC2=C(Sc3ccc(C)cc3)C(=O)c3ccccc3C2=O)cc1 | 4.19% (inactive) |
| Cc1ccc(NC2=CC(=O)C(=O)c3ccccc32)cc1 | 2.25% (inactive) |
| NC(=O)CC(NC(=O)Cc1cccc2ccccc12)c1ccc(N2CCc3ccccc3C2)c([N+](=O)[O-])c1 (centres undefined) | 14.5% (inactive) |
| CC1(C)Oc2ccc(NC(=O)c3ccco3)cc2O1 | -10.6% (inactive) |
| CC1N(C)c2cc(NC(=O)c3ccco3)c(P(=O)(Nc3ccc([N+](=O)[O-])cc3)N3CCOCC3)cc2C1(C)C (centres undefined) | 10.5% (inactive) |
| Cc1ccc(C2(C)NC(=O)N(CC(=O)N3CCN(C(=O)c4cccs4)CC3)C2=O)cc1 (centres undefined) | -14.4% (inactive) |
| Nc1oc2ccccc2c1C(=O)Cc1ccccc1O[C@@H]1O[C@H](CO)[C@@H](O)[C@H](O)[C@H]1O | -10.9% (inactive) |
| COc1cccc(NC(=O)CSc2nc(C)cs2)c1 | -1.99% (inactive) |
| COc1ccc(NC(=O)CSc2nnc(C)c(=O)n2N)cc1 | 3.72% (inactive) |
| COc1cccc(NC(=O)CSc2nnc(C)s2)c1 | -8.01% (inactive) |
| COC(=O)c1ccc(NC(=O)CSc2nn3c(=O)c(C)nnc3s2)cc1 | 8.48% (inactive) |
| CC(C)Oc1ccc(-c2cc(=O)[nH]c(=O)[nH]2)cc1 | 2.31% (inactive) |
| Cc1c(C(=O)OCC(=O)Nc2cccc(S(N)(=O)=O)c2)oc2c1ccc1ccccc12 | -6.11% (inactive) |
| Cc1cc(=O)n2c3ccccc3n(CC(O)CN3CCC(C)CC3)c2c1C#N (centres undefined) | -2.23% (inactive) |
| O=C(c1cccc(Cl)c1)N1CCN(C2CCCCCC2)CC1 | -6.08% (inactive) |
| O=C(Nc1nccs1)c1ccc(COc2ccccc2)o1 | -27.9% (inactive) |
| COc1ccc(-c2nc(N)n(C(=O)Cc3ccccc3)n2)cc1 | 0.25% (inactive) |
| Cc1ccc(O)c(N=Nc2nccs2)c1 | 26.6% (inactive) |
| Oc1ccc(Cl)cc1/C=N/c1nccs1 | -1.76% (inactive) |
| O=C(OCC(=O)N1CCN(c2ccccc2)CC1)c1ccc2ncsc2c1 | 3.79% (inactive) |
| CC(C)(CO)NS(=O)(=O)c1ccc2c(c1)C(=O)c1cc(S(=O)(=O)NC(C)(C)CO)ccc1-2 | -3.45% (inactive) |
| COc1ccc(C(=O)NC2CCc3ccccc32)cc1OC1CCN(C(C)=O)CC1 (centres undefined) | -1.94% (inactive) |
| CS(=O)(=O)N1CCc2cc(S(=O)(=O)NCCNS(=O)(=O)c3ccc4c(c3)CCN4S(C)(=O)=O)ccc21 | -9.03% (inactive) |
| Fc1cccc(CN2CCSCC2)c1 | -2.65% (inactive) |
| O=C(NCC(c1ccco1)N1CCc2ccccc21)C(=O)Nc1ccc(F)cc1F (centres undefined) | -6.42% (inactive) |

Source: PubChem BioAssay AID504329 (Southern Research Specialized Biocontainment Screening …, 2011)
